Experimental data: PubChem BioAssay (NCI)
The panel holds about 79,000 compounds, 15% with a hit somewhere; the sample as a whole holds those more often. Active and inactive are the calls of the source. Rule as the data show it: active = growth inhibition above about 70%; inactive = the rest.

Assay: NCI Yeast Anticancer Drug Screen. Data for the rad50 strain (AID 155);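 also: 0% = growth of vehicle-only cultures of the same strain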
Conditions: S. cerevisiae rad50 strain growth inhibition, active compounds read high; at 50.0 µM unless noted
Procedure, shortened: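 DNA repair mutant yeast, compound exposure, growth read-out; inhibition is taken relative to vehicle.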

| SMILES | growth inhibition |
| --- | --- |
| OCC1C(CO)C2CC1C1N=NN(c3ccccc3)C21 (stereo not given) | -4.8% (inactive) |
| CCCCC(CC)OC(=O)c1ccccc1C (stereo not given) | -8.05% (inactive) |
| OCCCCCSc1ccccc1 | 17.4% (inactive) |
| CN(C=O)c1c(F)cc(N=Nc2ccccc2)cc1F | 2.8% (inactive) |
| Cn1ccnc1C(O)(c1nccn1C)c1nccn1C | -5.75% (inactive) |
| CCCCN=C(N)C(N)=NCCCC | -13.8% (inactive) |
| COc1ccc2nc3cc(Cl)ccc3c(Nc3ccccc3-c3ccccc3Nc3c4ccc(Cl)cc4nc4ccc(OC)cc34)c2c1 | 6.85% (inactive) |
| CCOC(=O)CON=c1c2ccccc2ccc2ccccc12 | 4.05% (inactive) |
| O=C1CSC(c2ccc(F)cc2F)N1c1nncs1 (stereo not given) | 13.4% (inactive) |
| O=C(O)c1cc(C(=O)C(=O)c2cc(C(=O)O)c(O)c3ccccc23)c2ccccc2c1O | -31.7% (inactive) |
| Cc1ccc(S(=O)(=O)OCCOCCOS(=O)(=O)c2ccc(C)cc2)cc1 | 30.8% (inactive) |
| CCCCN(CCCC)C(=N)c1ccccc1C | 4.8% (inactive) |
| CCCCC(Sc1nn(C2OC(COC(=O)c3ccccc3)C(OC(=O)c3ccccc3)C2OC(=O)c2ccccc2)c(=O)[nH]c1=O)C(=O)OCC (stereo not given) | -1.45% (inactive) |
| CC(=O)N1C(=O)CC23c4cccc([N+](=O)[O-])c4C(=O)N2CCCN13 (stereo not given) | 8.8% (inactive) |
| CCN(CC)CCOC(=O)c1ccc(NC(=O)OCCOCCOC(=O)Nc2ccc(C(=O)OCCN(CC)CC)cc2)cc1 | -1.8% (inactive) |
| O=C1OC(OC2CCCCC2)(c2ccccc2)c2ccccc21 (stereo not given) | -25.1% (inactive) |
| ClB1NB(Cl)NB(Cl)N1 | -9.45% (inactive) |
| CCOC(=O)c1cc2c(-c3ccccc3)c(-c3ccccc3)c(-c3ccccc3)c(-c3ccccc3)n2n1 | 10.2% (inactive) |
| COc1ccccc1N=Nc1c(O)n(-c2ccccc2)c(=S)n(-c2ccccc2)c1=O | 36.2% (inactive) |
| COc1ccc(C(=O)/C=C/c2ccc(OCC#N)cc2)cc1OC | -39.5% (inactive) |

| SMILES | growth inhibition |
| --- | --- |
| C/C(=N/O)c1ccncc1 | 1.15% (inactive) |
| COc1cccc(/C=C/c2cnc3ccccc3n2)c1OC | -1.25% (inactive) |
| CCc1ccc2nccc(NCCCN(C)C)c2c1[N+](=O)[O-] | 3.55% (inactive) |
| CCOC(=O)C(=O)/C(=C/N1C(=O)CC(=O)NC1=S)C(=O)OCC | -19.6% (inactive) |
| CCOC(=O)NNC(=O)Nc1ccc(O[Si](C)(C)C)cc1 | 13.4% (inactive) |
| NC(=O)C1OCOC2C(CO)OCOC12 (stereo not given) | -1.9% (inactive) |
| O=C(c1ccccc1)C(Oc1ccccc1)c1ccccc1 (stereo not given) | 39.5% (inactive) |
| NC(=O)CSCC(N)=O | 0.75% (inactive) |
| COc1ccc(/C=C2\C(=O)Nc3ccccc32)cc1OC | -3.4% (inactive) |
| Cc1cc(C)nc(NS(=O)(=O)c2ccc(NC(=O)c3ccc(Cl)c4c(Nc5ccc(S(=O)(=O)N=C(N)N)cc5)c5ccccc5nc34)cc2)n1 | 28% (inactive) |
| CC(C)(C)C(=O)Oc1ccc([N+](=O)[O-])cc1 | 2.15% (inactive) |
| Oc1ccc2ccccc2c1/C=C/c1ccc2c(Br)cc(Br)c(O)c2n1 | 60.6% (inactive) |
| CCCCCCCCC(=O)NCO | -17.8% (inactive) |
| Cc1c(NC(=S)NC(=O)c2ccc([N+](=O)[O-])cc2)c(=O)n(-c2ccccc2)n1C | 19.6% (inactive) |
| COc1cc2c(c(OC)c1OC)-c1ccc(SC)c(=O)cc1[C@@H](NC(=O)CCl)CC2 | -2.1% (inactive) |
| CN1C=C(C(N)=O)Cc2ccsc21 | 10.7% (inactive) |
| CC1=CC(=C2C=C(C)C(=O)C(C)=C2)C=C(C)C1=O | 9.85% (inactive) |
| COC(=O)c1ccc(SCCC(=O)CN2C(=O)c3ccccc3C2=O)cc1 | 18.9% (inactive) |
| CCCCN(CCCC)CC(C(=O)Nc1ccc([N+](=O)[O-])cc1[N+](=O)[O-])/C(C)=N\NC(=S)NN (stereo not given) | 3.55% (inactive) |
| Cc1cc2c(cc1Cl)SC(NNC1=NCCN1)=NS2(=O)=O | -23.1% (inactive) |
